Laboratory results as given in the supplement of paper PMC10338343.
± gives the standard deviation.

How the values were obtained:
[1] = tested on: MILI (PIWIL2) piRISC loaded with piRNA #1 (26 nt); assay: pre-steady-state target cleavage rate (min^-1); guide: piRNA #1 5'p-UGAGGUAGUAGGUUGUAUAGUAUCCA; higher = faster piRNA-guided slicing of the target; details: auxiliary factor: 500 nM mouse GTSF1;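 note: 1 nM active piRISC with 0.1 nM target library at 33 °C single turnover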
In short: (§1)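 Reactions were run for 0–8 or 0–960 min at 33 °C in HEPES–potassium acetate buffer, combining 1 nM active affinity-purified piRISC with one synthetic guide, […] transcribed, DNA-blocked target RNA library and, in some cases, 500 nM GTSF1 partner protein. Sequencing of uncleaved targets followed, with normalisation to depth and to weakly complementary targets. Three trials were pooled, k3 was capped at 0.0001 min^-1, and the pre-steady-state cleavage rate was taken from a burst-and-steady-state fit.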

[2] = tested on: EfPiwi piRISC loaded with piRNA #1 (26 nt); assay: pre-steady-state target cleavage rate (min^-1); auxiliary factor: 500 nM Ephydatia muelleri Gtsf1; guide: piRNA #1 5'p-UGAGGUAGUAGGUUGUAUAGUAUCCA; MIWI and MILI are mouse PIWI proteins and EfPiwi is from a freshwater sponge; tags in brackets are library labels; higher = faster piRNA-guided slicing of the target
In short: as §1

Row | Sequence | pre-steady-state target cleavage rate [1] | pre-steady-state target cleavage rate [2]
1 | GGAGAGGAUACUAUACAACCUAUUACCUCA | 0.174 ± 0.018 | 0.153 ± 0.056
2 | GGAGUGGAUACUAUACAACCUCUACCUCA | 0.0226 ± 0.0033 | 0.0673 ± 0.023
3 | GGAGUUGAUACUAUACAACCUACUACCUCA | 0.204 ± 0.012 | 0.193 ± 0.06
4 | GGAGACCUUACUAUACAACCUACUGCCUCA | 0.0872 ± 0.011 | 0.00661 ± 0.0029
5 | GGAGUGGAUUCUAUACAACCUACUACCUCA | 0.175 ± 0.0091 | 0.00893 ± 0.0047
6 | GGAGUGGAUACUAAACAACCUACUACGUCA | 0.0421 ± 0.0062 | 0.00252 ± 0.0015
7 | GGAGACCUAACUAUACAAACUACUACCUCA | 0.248 ± 0.025 | 0.0044 ± 0.0038
8 | GGAGACCAUACUUUACAACCUAGUACCUCA | 0.119 ± 0.025 | 0.00535 ± 0.0043
9 | GGAGACCAUACUAUACAACCUACUACCUGA | 0.155 ± 0.023 | 0.00567 ± 0.0018
10 | GGAGUGGUUACUAUUCAACCUACUACCUCA | 0.202 ± 0.012 | 0.00293 ± 0.0021
11 | GGAGUGGAUACUAACAACCUACUACCUCA | 0.183 ± 0.011 | 0.00566 ± 0.0038
12 | GGAGACGAAUGUAUACAACCUACUACCUCA | 0.124 ± 0.011 | 0.00736 ± 0.0043
13 | GGAGACGAUACUAUACAACCUACUACACUCA | 0.202 ± 0.03 | 0.00494 ± 0.0019
14 | GGAGACGAUUCUAAACAACCUACUACCUCA | 0.168 ± 0.012 | 0.00926 ± 0.0045
15 | GGAGACCUAACUAUACAACCUACUACCUCA [g2:g21:cont:t1A] | 0.148 ± 0.032 | 0.013 ± 0.0043
16 | GGAGUGGAUACUAAUCAACCUACUACCUCA | 0.144 ± 0.01 | 0.00495 ± 0.0038
17 | GGAGAGGAUACUAUACAACCGACUACCUCA | 0.00439 ± 0.0027 | 0.00504 ± 0.002
18 | GGAGACCUAUGAAAUACAACCUACUACCUCA | 0.0221 ± 0.0062 | 0.00445 ± 0.0038
19 | GGAGACGAUACUAUACUAGCUACUACCUCA | 0.198 ± 0.011 | 0.00469 ± 0.0025
20 | GGAGACCAUACUAUACAACCUAGUACCUCA | 0.0657 ± 0.013 | 0.00446 ± 0.0014
